# Measured values from PubChem BioAssay.
# Active and inactive are the calls of the source.
# What was measured:
# [1] = tested on: Plasmodium falciparum Sir2 (PF13_0152, Sir2A); assay: pfSir2 binders on small-molecule microarrays, primary screen, biochemical, small-molecule microarray, 635 nm fluorescence (AID 1098); conditions: small-molecule microarray binding, fluorescence 635 nm; higher = more signal;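 further: score merges spot fluorescence intensity with its signal-to-noise ratio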
# [2] = small-molecule microarray binders of probe aDKK1, primary screen, biochemical, biotinylated probe, 635/667 nm fluorescence (AID 1099); conditions: higher = more signal;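 further: score merges 667nm spot fluorescence with signal to noise across triplicate slides; reference of the scale not given here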
# [3] = small-molecule microarray binders of probe aCHRDL2, primary screen, biochemical, biotinylated probe, 635/667 nm fluorescence (AID 1100); conditions: higher = more signal
# [4] = splicing luciferase reporter signal modulators, primary screen, spliceosome inhibition project, cell-based, HEK293, splice +/- reporter (AID 1101); conditions: luminescence, 24 h, higher = more signal, called active from +8 up or from −8 down;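 further: HEK293 cells carrying a splicing-competent luciferase reporter gene; test concentration not given here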
# [5] = target: Fibroblast growth factor 10 (Homo sapiens) (UniProt O15520); assay: FGF10 binders on small-molecule microarrays, primary screen, biochemical, small-molecule microarray, 635 nm fluorescence (AID 1102); conditions: FGF10 binding, fluorescence 635 nm, higher = more signal
# Sequence of Fibroblast growth factor 10 (Homo sapiens) (O15520 whole entry, looked up): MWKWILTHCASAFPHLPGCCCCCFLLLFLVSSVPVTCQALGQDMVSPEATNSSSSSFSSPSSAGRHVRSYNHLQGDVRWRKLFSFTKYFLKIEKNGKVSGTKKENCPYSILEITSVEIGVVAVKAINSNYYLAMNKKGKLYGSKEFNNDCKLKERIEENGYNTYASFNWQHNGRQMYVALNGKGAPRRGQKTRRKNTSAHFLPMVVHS
# [6] = tested on: glycogen synthase kinase-3 (GSK3A per assay name; protocol says GSK3B); assay: GSK3 binders on small-molecule microarrays, primary screen, biochemical, small-molecule microarray, 635 nm fluorescence, GSK3A (AID 1103); conditions: small-molecule microarray binding, fluorescence 635 nm; higher = more signal; further: the record names both GSK3A and GSK3B
# [7] = target: Epidermal growth factor receptor (Homo sapiens) (UniProt P00533); assay: EGFR binders on small-molecule microarrays, primary screen, biochemical, small-molecule microarray, 635 nm fluorescence (AID 1104); conditions: EGFR binding, higher = more signal;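 further: score merges 667 nm emission intensity with spot signal to noise over triplicate slides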
# Sequence of Epidermal growth factor receptor (Homo sapiens) (P00533 whole entry, looked up): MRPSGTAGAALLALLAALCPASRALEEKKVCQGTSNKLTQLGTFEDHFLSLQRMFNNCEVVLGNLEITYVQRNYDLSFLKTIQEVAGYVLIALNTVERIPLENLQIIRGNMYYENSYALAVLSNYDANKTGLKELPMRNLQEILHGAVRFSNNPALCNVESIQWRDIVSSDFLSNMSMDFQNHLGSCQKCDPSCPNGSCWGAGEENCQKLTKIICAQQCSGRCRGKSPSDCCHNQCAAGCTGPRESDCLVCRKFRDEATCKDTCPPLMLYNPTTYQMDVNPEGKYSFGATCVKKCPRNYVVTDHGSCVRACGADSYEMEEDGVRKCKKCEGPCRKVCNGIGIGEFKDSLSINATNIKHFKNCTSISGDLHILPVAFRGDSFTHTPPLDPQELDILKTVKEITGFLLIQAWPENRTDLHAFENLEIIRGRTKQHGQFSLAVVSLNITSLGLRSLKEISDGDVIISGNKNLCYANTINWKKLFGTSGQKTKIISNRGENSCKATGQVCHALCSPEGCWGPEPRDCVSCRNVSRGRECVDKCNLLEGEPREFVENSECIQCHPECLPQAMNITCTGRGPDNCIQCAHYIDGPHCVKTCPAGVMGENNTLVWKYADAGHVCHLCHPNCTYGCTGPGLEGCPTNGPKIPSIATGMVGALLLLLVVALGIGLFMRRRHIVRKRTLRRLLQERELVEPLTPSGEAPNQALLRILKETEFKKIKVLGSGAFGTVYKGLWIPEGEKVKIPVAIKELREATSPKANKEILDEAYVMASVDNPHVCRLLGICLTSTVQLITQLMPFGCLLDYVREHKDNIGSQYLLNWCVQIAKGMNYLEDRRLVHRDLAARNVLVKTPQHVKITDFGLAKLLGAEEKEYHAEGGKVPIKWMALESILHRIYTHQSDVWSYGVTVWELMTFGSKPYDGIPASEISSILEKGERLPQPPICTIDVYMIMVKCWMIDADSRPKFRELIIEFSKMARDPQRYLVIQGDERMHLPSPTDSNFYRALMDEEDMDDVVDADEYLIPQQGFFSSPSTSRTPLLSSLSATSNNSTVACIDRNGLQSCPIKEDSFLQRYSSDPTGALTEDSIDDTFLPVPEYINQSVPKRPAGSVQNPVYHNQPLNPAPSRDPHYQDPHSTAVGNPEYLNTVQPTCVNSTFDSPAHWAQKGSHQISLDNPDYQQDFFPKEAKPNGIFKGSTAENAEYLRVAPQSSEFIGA
# [8] = target: Follistatin-related protein 3 (Homo sapiens) (UniProt O95633); assay: FSTL3 binders on small-molecule microarrays, primary screen, biochemical, small-molecule microarray, 635 nm fluorescence (AID 1105); conditions: FSTL3 binding, higher = more signal;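 further: score merges emission near 667 nm and signal to noise per printed spot across three slides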
# Sequence of Follistatin-related protein 3 (Homo sapiens) (O95633 whole entry, looked up): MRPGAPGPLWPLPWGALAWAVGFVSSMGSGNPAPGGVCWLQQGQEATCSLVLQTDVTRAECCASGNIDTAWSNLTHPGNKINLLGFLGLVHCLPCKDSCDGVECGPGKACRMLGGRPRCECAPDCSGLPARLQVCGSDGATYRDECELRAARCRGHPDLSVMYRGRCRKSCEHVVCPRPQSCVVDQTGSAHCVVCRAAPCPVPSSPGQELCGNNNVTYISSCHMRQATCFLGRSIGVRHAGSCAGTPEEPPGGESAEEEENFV
# [9] = target: Dickkopf-related protein 1 (Homo sapiens) (UniProt O94907); assay: DKK1 binders on small-molecule microarrays, primary screen, biochemical, small-molecule microarray, 635 nm fluorescence scan (AID 1106); conditions: DKK1 binding, higher = more signal;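 further: score merges emission near 667 nm with signal to noise over three replicate slides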
# Sequence of Dickkopf-related protein 1 (Homo sapiens) (O94907 whole entry, looked up): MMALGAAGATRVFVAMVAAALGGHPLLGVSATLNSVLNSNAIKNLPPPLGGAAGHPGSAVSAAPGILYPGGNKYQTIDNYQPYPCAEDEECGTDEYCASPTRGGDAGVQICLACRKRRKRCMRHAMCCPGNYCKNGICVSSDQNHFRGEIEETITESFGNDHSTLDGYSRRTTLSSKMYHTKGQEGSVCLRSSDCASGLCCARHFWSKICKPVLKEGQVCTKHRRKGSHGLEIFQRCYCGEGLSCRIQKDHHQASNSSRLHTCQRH
# [10] = tested on: Inhibin beta A chain (activin A); assay: INHBA (activin A) binders on microarrays, primary screen, biochemical, small-molecule microarray, 635 nm fluorescence scan (AID 1107); conditions: small-molecule microarray binding, higher = more signal;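 further: mouse activin A protein probed at 4.33 µg/mL on printed slides; score merges bound-protein fluorescence near 667 nm with spot signal-to-noise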
SMILES,composite z-score [1],composite z-score [2],composite z-score [3],z-score [4],composite z-score [5],composite z-score [6],composite z-score [7],composite z-score [8],composite z-score [9],composite z-score [10]
CN1C(=O)C2C=CC(C(O)c3ccc(Br)cc3)N(N(c3ccccc3)c3ccccc3)C2C1=O (stereo not given),0.259,0.359,1.04,0.605 (inactive),-0.14,-0.0403,-0.211,0.0397,-0.626,1.26
COC(=O)[C@H](C)NC(=O)CCC1CC(OC(=O)NCc2cccc3ccccc23)CC2(CCCC(COC(=O)NCC3CCCCC3)O2)O1 (stereo not given in full),0.534,-0.0762,-0.86,-0.397 (inactive),1.47,1.36,1.15,1.08,0.528,-0.564
COc1ccc(CCNC(=O)[C@@H]2c3ccccc3C(=O)N(c3ccc(C)cn3)[C@H]2c2ccc(CO)cc2)cc1,1.73,0.263,1.19,-0.403 (inactive),-1.06,-0.37,-1.68,-1.16,-2.4,-0.082
CCOC(=O)[C@H](Cc1ccccc1)NC(=O)CCC1CC(OC(=O)NCc2ccc3c(c2)OCO3)CC2(CCCC(COC(=O)NCc3ccccc3)O2)O1 (stereo not given in full),0.403,-0.125,-0.468,-1.03 (inactive),1.02,0.78,0.361,1.02,0.606,-0.303
CC(C)(C)OC(=O)CC[C@]1(C(=O)NCc2ccccc2)N=C(c2ccc(OCCCO)cc2)O[C@H]1c1ccccc1,1.73,-0.0749,0.574,0.351 (inactive),0.686,1.24,0.0167,-0.136,-0.402,-0.285
COC(=O)c1c(CC[C@@H](CO)NC(=O)N[C@H](Cc2ccccc2)Cn2cc(-c3ccccc3N)nn2)oc(C(C)=O)c1C(=O)OC,0.326,0.759,0.886,0.433 (inactive),0.865,0.355,-0.165,0.204,-0.299,0.95
COCC(=C=CC[C@@H](O)c1ccccc1OCCO)CCO,0.718,0.117,0.09,0.0385 (inactive),1.49,-0.0421,-0.423,0.135,0.335,0.706
[N-]=[N+]=Nc1ccccc1C[C@@]1(C(N)=O)N=C(c2ccc(OCCCO)cc2)O[C@@H]1c1ccccc1,0.616,1.53,1.3,-1.23 (inactive),-0.0111,-0.0514,-0.874,-0.0838,-0.82,1.34
CN1C(=O)[C@@]2(CCC(=O)OC(C)(C)C)N=C(c3ccc(OCCCO)cc3)O[C@H]2c2ccccc21,1.26,0.0179,0.457,-0.0334 (inactive),0.788,1.33,0.181,0.529,-0.0485,1.03
CC(CCN1CCCCc2nc(C)c(C)cc21)=NOC(C)CN1CCCCc2nc(C)c(C)cc21 (stereo not given),1.62,-0.142,-0.595,0.127 (inactive),1.07,1.33,1.58,1.42,1.68,0.908
COc1ccc(O[C@@H]2[C@H](O)CO[C@H]2C=CC#Cc2ccccc2)cc1,1.32,-0.477,-0.716,0.167 (inactive),0.199,-0.207,-0.352,0.103,0.438,0.539
COCCCNC(=O)[C@]1(Cc2ccccc2)N=C(c2ccc(OCCCO)cc2)O[C@@H]1c1ccccc1,1.73,-0.0501,0.755,0.0778 (inactive),1.16,0.618,-0.578,-0.351,-0.894,0.455
O=C1[C@H]2[C@H]3[C@H](O)[C@H](O)CC(=NO[C@@H]4O[C@H](CO)[C@@H](O)[C@H](O)[C@H]4O)[C@H]3CC[C@H]2C(=O)N1C1CCCCC1,0.643,0.0533,-0.0589,-0.381 (inactive),0.0041,0.266,-0.0158,-0.182,-0.191,-1.65
COc1ccc(O[C@H]2C=C[C@@H](c3ccccc3)O[C@@H]2COC(=O)CCC(C)=NOC[C@@H](C)[C@H](OCc2ccccc2)C(C)C)cc1,-0.886,-0.366,-0.529,0.292 (inactive),-0.433,-0.662,-0.706,-0.629,-0.698,0.553
Cc1ccc(S(=O)(=O)N[C@@H]2COC(=O)[C@H](C)COC(=O)CC=C[C@H]2C)cc1,-0.0259,-0.291,-0.589,0.159 (inactive),0.66,0.771,0.751,1.41,1.8,1.16
C[C@@H]1CC[C@H]2C(=O)O[C@H](COc3ccc(C(C)(C)C)cc3)CN2[C@H]1c1ccc(Br)cc1,0.751,-0.136,-0.299,0.148 (inactive),-0.0611,-0.533,-0.287,-0.175,0.0539,0.352
COCCOC(=O)N1C(=O)[C@@]2(c3cc(C#CC4(O)CCCCCC4)ccc31)[C@H](c1ccc(OCCO)cc1)N1[C@H](c3ccccc3)[C@H](c3ccccc3)OC(=O)[C@H]1[C@@H]2C(=O)NC[C@H](O)c1ccccc1,0.933,0.0678,0.389,-0.268 (inactive),1.18,1.29,0.258,0.432,0.208,0.527
CC(C)c1ccc(NN2C(C(O)c3ccc4c(c3)OCO4)C=CC3C(=O)N(c4ccccc4)C(=O)C32)cc1 (stereo not given),1.19,0.521,0.944,1.18 (inactive),0.584,1.18,0.407,0.886,0.263,0.581
COC(=O)CC=C[C@@H](C)[C@@H](C=NO[C@H](C)c1cn([C@@H]2COC[C@H]2O)nn1)OC,0.626,-0.43,-0.611,0.605 (inactive),0.739,0.617,0.856,1.06,0.492,-0.335
CC(C)CON=C1[C@H]2CCn3c(=O)n(-c4ccccc4)c(=O)n3[C@H]2[C@H](O)[C@@H]2O[C@H]12,0.734,-0.217,-0.481,-0.271 (inactive),0.229,0.298,0.481,0.532,1.2,-0.0603
O=C1O[C@@H](c2ccccc2)[C@@H](c2ccccc2)N2[C@@H](c3ccccc3OCCO)[C@]3(C(=O)Nc4ccc(C#CCCO)cc43)[C@@H](C(=O)O)[C@H]12,1.58,-0.878,-0.721,-2.02 (inactive),0.608,1.03,-0.0589,0.14,-0.167,1.24
COCCCNC(=O)[C@@]1(C)c2ccccc2C(=O)N(Cc2ccc(OC(F)(F)F)cc2)[C@H]1c1ccc(CO)cc1,0.655,0.506,0.973,-0.346 (inactive),-0.527,-1.3,-1.11,-0.851,-0.401,0.153
